The values below come from PubChem BioAssay AID2391 (Southern Research Specialized Biocontainment Screening …, 2010).

About 410 (0.13%) of roughly 310,000 compounds were called active. About 2% were inconclusive and are not listed. Not all results are given here. Measured potencies and affinities stand elsewhere. Values without a mark were called inactive. No rule for the calls is given here.

This assay is described as follows: RSV antiviral activity via CPE protection, HEp-2 cells, primary 10 µM value included (AID 2391). Conditions: RSV-induced CPE inhibition, at 10 µM, stronger effect = higher value.
In the case of `[O-]/[N+](=C/c1ccco1)c1ccccc1`, the CPE inhibition was 2.24%. As for `COc1cccc(NC(=O)c2ccccc2C(F)(F)F)c1`, the figure is 1.62%; as for `O=C(c1ccc(Cl)c(S(=O)(=O)N2CCOCC2)c1)N1CCOCC1`, -0.1%.

With `CCCCOC(=O)c1ccc(NC(=O)c2ccc(F)cc2F)cc1`, the CPE inhibition was 3.03%. Turning to `CCOC(=O)c1sc(NC(=O)Cc2ccc(F)cc2)nc1C`, the CPE inhibition was 17.9%. Next, `NC(=O)CCN1CCN(Cc2nc(C(c3ccccc3)c3ccccc3)no2)CC1`: -0.36%. As for `O=S(=O)(Nc1nc2ccccc2s1)c1cnc(Cl)c(Br)c1`, the figure is 0.69%; as for `Cc1ccc(Cn2nnc3c(=O)[nH]c(C4CCCN(S(=O)(=O)c5ccccc5)C4)nc32)cc1` (stereo unspecified), 13%; as for `O=c1[nH]c(C2CCCN(S(=O)(=O)c3ccccc3)C2)nc2c1nnn2Cc1cccc(Cl)c1` (stereo unspecified), 43%.

`Cc1ccc(Cn2nnc3c(=O)[nH]c(C4CCCN(S(=O)(=O)c5ccc(F)cc5)C4)nc32)cc1` (stereo unspecified): the CPE inhibition was 5.93%. As for `O=c1[nH]c(C2CCCN(S(=O)(=O)c3ccccc3)C2)nc2c1nnn2Cc1ccc2c(c1)OCCO2` (stereo unspecified), the figure is 60.4%; as for `COC(=O)c1ccc(Cn2nnc3c(=O)[nH]c(C4CCCN(S(=O)(=O)c5ccccc5Cl)C4)nc32)cc1` (stereo unspecified), 2.61%. Next, `O=c1[nH]c(C2CCCN(S(=O)(=O)c3ccccc3)C2)nc2c1nnn2Cc1ccccc1F` (stereo unspecified): 3.4%; `COC(=O)c1ccccc1S(=O)(=O)N1CCCC(c2nc3c(nnn3Cc3ccc(C)cc3)c(=O)[nH]2)C1` (stereo unspecified): 10.4%; `Cc1ccc(Cn2nnc3c(=O)[nH]c(C4CCCN(S(=O)(=O)c5ccccc5F)C4)nc32)cc1` (stereo unspecified): 4.65%. Turning to `CN1CCN(/C(=N\O)c2nonc2N)CC1`, the CPE inhibition is -0.46%.

On to `Cc1ccc(-c2[nH]c3cc(C(=O)NCCCn4ccnc4)ccc3c(=O)c2O)cc1`, for which the CPE inhibition is 1.07%. Regarding `O=C(CCN1C(=O)S/C(=C\C=C\c2ccccc2)C1=O)Nc1ccc(O)cc1`, the CPE inhibition was -1.82%. Next, `CCOC(=O)CC(NC(=O)C(CC)c1ccccc1)c1ccccc1Cl` (stereo unspecified): 3.39%; `COc1ccc(N2CCN(S(=O)(=O)c3ccc(OC)c(C(=O)N4CCOCC4)c3)CC2)cc1`: 0.25%; `COc1ccccc1C(=O)C1CCCN(C(=O)c2ccccn2)C1` (stereo unspecified): 2.51%. Next, `Cc1ccc(CN(C)C(=O)COC(=O)CSc2ccc(C(N)=O)cc2[N+](=O)[O-])cc1`: -0.57%; `COC(=O)c1ccc(NC(=O)c2ccccc2-c2ccccc2C(=O)O)cc1`: 0.77%; `CCCCCCC(=O)Nc1c2c(nc3ccccc13)N(C)CC2`: 0.9%. As for `O=C(Nc1ccc(F)cc1F)N1CCCC(c2nc(-c3ccc(F)cc3)no2)C1` (stereo unspecified), the figure is 14.7%; as for `O=C(Nc1cccc(Cl)c1)Nc1nnc(CC2=CCCCC2)s1`, 5.11%. `CCOc1ccc(S(=O)(=O)N(C)CC(=O)NCc2ccccn2)cc1Cl`: the CPE inhibition was 1.39%. Consider `COCCN1C(=O)C(CC(=O)Nc2ccc(C(C)=O)cc2)SC1=Nc1ccccc1` (stereo unspecified), for which the CPE inhibition was 2.47%.

For the compound `COCCN1C(=O)C(CC(=O)Nc2ccc(C(=O)O)cc2)SC1=Nc1ccccc1` (stereo unspecified), the CPE inhibition is 1.29%.

For the compound `COc1ccc(OCc2n[nH]c(=S)n2Cc2ccco2)cc1`, the CPE inhibition was 2.67%.

Consider `Cc1ccc(C2C3=C(CCCC3=O)N=C3c4ccccc4C(=O)C32)cc1` (stereo unspecified), for which the CPE inhibition was 11.5%.

With `O=C1CCCC2=C1C(c1ccc(Cl)cc1)C1C(=O)c3ccccc3C1=N2` (stereo unspecified), the CPE inhibition is 58.3%. As for `CCOc1nc(Nc2ccc(OC)cc2)nc(N2CCOCC2)n1`, the CPE inhibition was 2.38%. In the case of `COc1ccc(C(=O)/C=C/NCc2ccc(F)cc2)cc1OC`, the CPE inhibition is 4.99%.

For the compound `Cc1ccc(C)c(S(=O)(=O)N2CCCOC2CNC(=O)C(=O)NCc2cccs2)c1` (stereo unspecified), the CPE inhibition was 1.48%. For the compound `CCN(CC)c1ccc(CN(C(=O)c2cccs2)C2CCS(=O)(=O)C2)cc1` (stereo unspecified), the CPE inhibition is 1.38%. With `COc1ccc(NC(=O)Nc2cc3oc4ccccc4c3cc2OC)cc1`, the CPE inhibition is 9.45%. Next, `COc1cc2c(cc1NC(=O)Nc1ccc(C)cc1)oc1ccccc12`: 33%; `CCS(=O)(=O)Nc1ccc(C2=NN(S(=O)(=O)CC)C(c3cccs3)C2)cc1` (stereo unspecified): 2.5%.

Turning to `Cc1ccc(CS(=O)Cc2ccc(C(=O)NCC(C)c3ccccc3)o2)cc1` (stereo unspecified), the CPE inhibition was 1.69%. For the compound `COCCCNC(=O)CN(c1cc(Cl)ccc1OC)S(C)(=O)=O`, the CPE inhibition was 0.7%. Next, `C=CCNC(=O)c1ccc(-c2nc(-c3ccc(Cl)cc3Cl)cs2)cc1`: 3.05%; `O=C(O)c1ccc(-c2nc(-c3ccccc3Cl)cs2)cc1`: 15.1%. Next, `CCOc1ccc(C(C(=O)NC2CCCC2)N(CCOC)C(=O)CNC(=O)c2ccco2)cc1` (stereo unspecified): 0.14%; `CCC(C)NCC(=O)Nc1cc(S(=O)(=O)N(CC)c2ccccc2)ccc1Cl` (stereo unspecified): 10.6%.

`CCN(c1ccccc1)S(=O)(=O)c1ccc(Cl)c(NC(=O)CSc2nncs2)c1`: the CPE inhibition was 14.1%. Regarding `CCN(c1ccccc1)S(=O)(=O)c1ccc(Cl)c(NC(=O)CSc2nnc(C)s2)c1`, the CPE inhibition is 17.6%. As for `CCN(c1ccccc1)S(=O)(=O)c1ccc(Cl)c(NC(=O)CSc2nncn2C)c1`, the figure is 4.02%; as for `CCN(c1ccccc1)S(=O)(=O)c1ccc(OC)c(NC(=O)Cc2ccc(OC)c(OC)c2)c1`, 8.13%. Next, `CCN(c1ccccc1)S(=O)(=O)c1ccc(OC)c(NC(=O)Cc2ccc(F)cc2)c1`: 13.4%; `CS(=O)(=O)c1ccc(Cl)c(NC(=O)CSc2n[nH]c(N)n2)c1`: -0.18%. Next, `Nc1nc(SCC(=O)Nc2cc(S(=O)(=O)N3CCOCC3)ccc2Cl)n[nH]1`: 0.46%; `CCC(=O)NC(=S)Nc1ccc2oc(-c3ccc(OC)cc3)nc2c1`: -0.44%. For `Cc1[nH]c2c(Cl)cccc2c(=O)c1CN1CCCCCC1`, the CPE inhibition is -1.59%.

Take `CC(=O)c1ccc(C(=O)NC2CCCN(Cc3ccccc3F)C2)cc1` (stereo unspecified): the CPE inhibition is -0.91%. For `Cc1nc(N)nc(N/N=C/c2c(F)cccc2Cl)n1`, the CPE inhibition was 0.02%.
